The text below walks through data of PubChem BioAssay.

Calls of active or inactive are those of the source.

In experiment [1] the test system is Human papillomavirus type 1a protein E7 (residues 44-93). Nature of the experiment: small molecules binding HPV E7 44-93 – biochemical, small-molecule microarray, residues 44-93, 635 nm fluorescence, primary screen (AID 1108).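 Note: E7 fragment applied at 1 µg/mL in TBST for 1 h at 4 C; score combines spot fluorescence with its signal to noise ratio.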 Conditions: fluorescence 635 nm, higher = more signal.
Experiment [2] can be described thus: hepatitis C replication reporter changes, two-sided – Huh7 cells, luciferase reporter, HCV replication inhibitor project, primary screen (AID 1109).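 Note: huh7 hepatoma cells harbouring a luciferase neomycin HCV replicon reporter; luciferase luminescence as measure of HCV replicon replication; test concentration not given here.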 The note with it: Huh7 HCV replicon luciferase reporter, 48 h; higher = more signal. On the technique in general: In a reporter assay the amount or activity of a reporter protein is the signal.
The target in experiment [3] is Left-right determination factor 2 (Homo sapiens) (UniProt O00292). Put plainly: small molecules binding LEFTY2 protein – biochemical, small-molecule microarray, 635 nm fluorescence scan, primary screen (AID 1110). The note with it: higher = more signal.
Experiment [4] addresses Calmodulin-1 (Homo sapiens) (UniProt P0DP23). Nature of the experiment: small molecules binding calmodulin-1 with EGTA – biochemical, small-molecule microarray, Cy5-labelled CALM1, profiling panel (AID 1111).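 Note: labelled calmodulin applied in Tris saline Tween buffer holding calcium plus EGTA and DTT.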 The note with it: Cy5-CALM1 binding fluorescence, higher = more signal.
Experiment [5] shares this target. Put plainly: small molecules binding Ca-loaded calmodulin-1 – biochemical, small-molecule microarray, Cy5-labelled CALM1, plus calcium, artefact control for SMM control-protein annotation, profiling panel (AID 1112).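 Note: score merges spot fluorescence with signal to noise from triplicate slides.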 Conditions: Cy5-CALM1 binding fluorescence, higher = more signal.
Experiment [6] in a line: probe aWnt5a binding to arrayed compounds – biochemical, biotinylated probe, 635/667 nm fluorescence, primary screen (AID 1113).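 Note: score merges 667 nm fluorescence intensity with signal-to-noise per printed feature.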 Conditions: small-molecule microarray, higher = more signal.
A short description of experiment [7]: probe aShh binding to arrayed compounds – biochemical, biotinylated probe, 635/667 nm fluorescence, primary screen (AID 1114).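 Note: probe is biotin-labelled aShh protein from a stem cell growth factor screen; measures binding of labelled protein to compounds printed on the slide; score merges feature fluorescence at 667 nm with signal-to-noise.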 Conditions: small-molecule microarray, higher = more signal.
A short description of experiment [8]: probe aNog binding to arrayed compounds – biochemical, biotinylated probe, 635/667 nm fluorescence, primary screen (AID 1115).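 Note: probe is biotinylated aNog protein used at 0.15 µg/mL for 1 h at 4 C; z-score combines 667 nm fluorescence of each spot with its signal to noise.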 The note with it: small-molecule microarray, higher = more signal.
The target in experiment [9] is Torsin-1A-interacting protein 1 (Homo sapiens) (UniProt Q5JTV8). Put plainly: compound microarray binding of lysate hLAP1 – cell lysate, small-molecule microarray, COS7 lysate, 635/667 nm fluorescence, primary screen (AID 1116). Conditions: 635 nm fluorescence, higher = more signal.
For experiment [10], the target named is Alpha-bungarotoxin (Bungarus multicinctus) (UniProt P60615). Put plainly: compounds binding labelled alpha-BTX control protein – biochemical, small-molecule microarray, Alexa647 label, 635/667 nm fluorescence, artefact control for SMM control protein annotation, profiling panel (AID 1117). Conditions: alpha-BTX-A647 binding fluorescence, higher = more signal.

Experiment [11] deals with Albumin (Bos taurus) (UniProt P02769). Nature of the experiment: compounds binding labelled BSA control protein – biochemical, small-molecule microarray, Alexa647 label, 635/667 nm fluorescence, artefact control for SMM control protein annotation, profiling panel (AID 1118).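 Note: score merges 667 nm emission intensity and signal-to-noise per printed compound spot.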 The note with it: BSA-A647 binding, fluorescence 635 nm, higher = more signal.
Experiment [12] can be described thus: probe aXIP binding to arrayed compounds – biochemical, NeuroSMM set, 635/667 nm fluorescence, primary screen (AID 1119).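 Note: probe is the protein aXip251-270 applied at 1 µg/mL to compound-printed slides; binding of probe to printed compounds measured as 667 nm fluorescence plus signal to noise.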 Conditions: small-molecule microarray, higher = more signal, called active from +8 up or from −8 down.
The nature of experiment [13]: probe aNOTCH3 binding on compound microarray – biochemical, small-molecule microarray, 635/667 nm fluorescence, primary screen (AID 1120).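 Note: probe is a biotin-tagged antibody raised against NOTCH3 rather than NOTCH3 protein; score merges spot fluorescence near 667 nm with spot signal to noise.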 Conditions: higher = more signal.
Experiment [14] can be described thus: probe aNOTCH2 binding on compound microarray – biochemical, small-molecule microarray, 635/667 nm fluorescence, primary screen (AID 1121).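 Note: score merges feature fluorescence read at 667 nm with its signal to noise.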 Conditions: higher = more signal.
The target of experiment [15] is Carbonic anhydrase 2 (Homo sapiens) (UniProt P00918). Put plainly: compounds binding carbonic anhydrase 2 – biochemical, small-molecule microarray, Alexa647-labelled CAII, profiling panel (AID 1122). The note with it: CAII-A647 binding fluorescence, higher = more signal.
Experiment [16] can be described thus: COS7 lysate on small-molecule microarray, probe aHis, 635 nm (AID 1123).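 Note: z-score combines 667nm fluorescence intensity with signal-to-noise per printed compound spot.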 Conditions: COS7 cell lysate, fluorescence, higher = more signal.
A short description of experiment [17]: probe aLAP1 signal on lysate-treated microarray – cell lysate, small-molecule microarray, COS7 lysate, primary screen (AID 1124).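 Note: lysate comes from COS7 cells expressing LAP1 and is applied at 0.3 µg/mL; score merges spot fluorescence near 667 nm with signal-to-noise over triplicate slides.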 Conditions: probe aLAP1, fluorescence, higher = more signal.
Experiment [18] concerns Sam68 (KHDRBS1). Nature of the experiment: compounds binding KHDRBS1 protein – biochemical, small-molecule microarray, 635 nm fluorescence, primary screen (AID 1125).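 Note: score merges 667 nm channel intensity with signal to noise over triplicate slides.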 The note with it: higher = more signal.
In experiment [19] the test system is Chordin-like protein 2 (CHRDL2). Nature of the experiment: compounds binding chordin-like 2 – biochemical, small-molecule microarray, 635 nm fluorescence, primary screen (AID 1126).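 Note: printed compound slides probed with Chrdl2 protein at 4 µg/mL for 1 h at 4 C; score merges 667 nm emission intensity with signal to noise over three replicate slides.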 The note with it: fluorescence 635 nm, higher = more signal.
Experiment [20] deals with Concanavalin-A (Canavalia ensiformis) (UniProt P02866). Nature of the experiment: compounds binding concanavalin A lectin – biochemical, small-molecule microarray, Alexa647 label, 635 nm, artefact control for SMM control protein annotation, primary screen (AID 1127).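 Note: z combines 667 nm emission intensity with signal-to-noise across three replicate slides.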 Conditions: ConA-A647 binding fluorescence, higher = more signal.
Chain of Concanavalin-A (Canavalia ensiformis) (P02866 whole entry, looked up): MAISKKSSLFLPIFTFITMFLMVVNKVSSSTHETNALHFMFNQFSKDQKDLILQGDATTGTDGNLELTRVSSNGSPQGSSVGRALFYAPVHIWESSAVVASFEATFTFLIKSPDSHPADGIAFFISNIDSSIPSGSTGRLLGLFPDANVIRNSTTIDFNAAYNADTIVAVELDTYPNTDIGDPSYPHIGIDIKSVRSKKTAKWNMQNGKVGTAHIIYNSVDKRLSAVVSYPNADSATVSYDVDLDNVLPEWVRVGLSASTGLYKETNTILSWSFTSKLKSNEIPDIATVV

Chain of Alpha-bungarotoxin (Bungarus multicinctus) (P60615 whole entry, looked up): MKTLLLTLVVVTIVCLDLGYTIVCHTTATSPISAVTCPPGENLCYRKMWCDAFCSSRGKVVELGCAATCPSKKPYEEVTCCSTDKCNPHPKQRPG
Chain of Left-right determination factor 2 (Homo sapiens) (O00292 whole entry, looked up): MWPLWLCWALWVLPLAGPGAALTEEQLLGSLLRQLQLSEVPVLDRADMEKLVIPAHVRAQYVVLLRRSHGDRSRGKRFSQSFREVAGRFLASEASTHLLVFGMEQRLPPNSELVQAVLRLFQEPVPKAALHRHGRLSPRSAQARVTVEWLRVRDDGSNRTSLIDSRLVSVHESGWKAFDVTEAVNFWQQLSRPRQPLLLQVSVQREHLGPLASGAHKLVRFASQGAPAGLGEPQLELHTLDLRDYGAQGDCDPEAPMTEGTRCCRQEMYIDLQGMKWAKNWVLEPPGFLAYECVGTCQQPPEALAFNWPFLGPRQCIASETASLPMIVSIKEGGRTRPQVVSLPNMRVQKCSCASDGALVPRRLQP
Chain of Albumin (Bos taurus) (P02769 whole entry, looked up): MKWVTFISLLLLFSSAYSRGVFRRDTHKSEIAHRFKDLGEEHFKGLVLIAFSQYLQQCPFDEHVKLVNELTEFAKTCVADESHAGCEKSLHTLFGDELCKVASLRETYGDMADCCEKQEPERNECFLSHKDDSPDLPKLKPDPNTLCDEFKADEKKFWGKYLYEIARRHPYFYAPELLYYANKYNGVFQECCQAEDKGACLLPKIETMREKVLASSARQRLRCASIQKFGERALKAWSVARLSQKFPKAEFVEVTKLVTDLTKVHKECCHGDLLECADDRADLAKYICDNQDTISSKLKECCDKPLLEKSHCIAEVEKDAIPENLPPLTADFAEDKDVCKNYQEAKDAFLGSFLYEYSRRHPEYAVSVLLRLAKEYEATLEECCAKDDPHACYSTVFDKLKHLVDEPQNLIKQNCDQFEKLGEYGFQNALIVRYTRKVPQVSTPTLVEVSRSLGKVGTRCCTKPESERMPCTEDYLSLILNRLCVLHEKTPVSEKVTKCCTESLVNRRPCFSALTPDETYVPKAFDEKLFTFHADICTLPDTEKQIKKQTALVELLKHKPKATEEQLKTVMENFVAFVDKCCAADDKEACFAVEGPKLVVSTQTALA
Chain of Torsin-1A-interacting protein 1 (Homo sapiens) (Q5JTV8 whole entry, looked up): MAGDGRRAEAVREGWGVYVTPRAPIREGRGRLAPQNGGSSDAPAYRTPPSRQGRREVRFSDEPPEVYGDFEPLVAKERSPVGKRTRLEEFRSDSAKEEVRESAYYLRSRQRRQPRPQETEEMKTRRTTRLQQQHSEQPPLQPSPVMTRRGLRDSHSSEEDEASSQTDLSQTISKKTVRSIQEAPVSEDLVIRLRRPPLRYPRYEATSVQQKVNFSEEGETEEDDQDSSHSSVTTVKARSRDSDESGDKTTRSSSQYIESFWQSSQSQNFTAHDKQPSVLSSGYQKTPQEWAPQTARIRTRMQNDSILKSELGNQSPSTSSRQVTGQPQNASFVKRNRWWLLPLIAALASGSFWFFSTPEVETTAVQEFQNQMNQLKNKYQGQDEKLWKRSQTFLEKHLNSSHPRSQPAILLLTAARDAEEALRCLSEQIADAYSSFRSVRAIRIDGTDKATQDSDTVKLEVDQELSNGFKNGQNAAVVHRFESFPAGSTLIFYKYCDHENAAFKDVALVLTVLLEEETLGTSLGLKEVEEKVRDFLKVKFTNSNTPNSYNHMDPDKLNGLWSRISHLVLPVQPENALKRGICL

`COC(=O)C(CC#Cc1ccc2c(c1)[C@]1(C(=O)N2)[C@H](c2ccc(OCCO)cc2)N2[C@H](c3ccccc3)[C@H](c3ccccc3)OC(=O)[C@H]2[C@@H]1C(=O)O)C(=O)OC`: the composite z-score in experiment [1] came out at 0.324; in experiment [3], 0.431; in experiment [4], 1.23; in experiment [5] it was 0.707; in [6] it was 0.0438; in [7] it was 0.446. Besides, the composite z-score came out at 0.812 in [8]; 2.1 in experiment [9]; 1.83 in experiment [10]; 0.803 in [11]; 0.328 in experiment [13]; 0.224 in [14]. The composite z-score in [15] was 0.724; in [16], 1.37; in experiment [17], 0.26; in experiment [18] it was 1.28; in [19], 0.368; in experiment [20] it was 1.15. Moreover, the z-score in [2] is -0.442. Also, the composite Z-score in [12] is 0.419 (inactive).
As to `CC(C)C[C@H]1NC(=O)[C@H](C)NC(=O)[C@@]23C(=O)N[C@@H](Cc4ccccc4)C2[C@H](C)[C@@]2(C)O[C@H]2C3/C=C/C/C=C\CNC1=O` (stereo not given in full), the composite z-score in experiment [1] was 0.84; in [3], -0.206; in experiment [4], -0.893; in experiment [5], -0.806; in [6] it was -0.166; in experiment [7] it was -0.123. Further, the composite z-score was 0.202 in [8]; 0.462 in experiment [9]; -0.086 in experiment [10]; 0.876 in experiment [11]; -0.227 in experiment [13]; -0.172 in [14]. Besides, the composite z-score is 0.734 in experiment [15]; -0.38 in experiment [16]; -0.229 in [17]; 0.371 in [18]; 0.409 in experiment [19]; -0.565 in experiment [20]. This compound also registered a z-score in experiment [2] of -0.201. Moreover, in experiment [12], the composite Z-score was -0.155 (inactive).
Regarding `CC(C)CNC(=O)[C@@]1(C)c2ccccc2C(=O)N(Cc2ccccc2)[C@H]1c1ccc(CO)cc1`, the composite z-score in experiment [1] was -0.205; in experiment [3] it was -1.55; in experiment [4] it was -1.21; in experiment [5], 0.431; in experiment [6] it was -0.192; in experiment [7], -0.0735. Besides, the composite z-score is -0.327 in experiment [8]; 0.055 in experiment [9]; -0.905 in experiment [10]; -0.928 in experiment [11]; -0.352 in experiment [13]; -0.133 in experiment [14]. Besides, the composite z-score was 0.788 in experiment [15]; 1.19 in experiment [16]; 1.16 in [17]; -0.992 in experiment [18]; -2.5 in experiment [19]; -1.44 in experiment [20]. This compound yielded a z-score in experiment [2] of 0.0768. Also, the composite Z-score in [12] was 3.02 (inactive).
With `Cc1ccccc1C(O)C1C=CC2C(=O)N(C)C(=O)C2N1Nc1ccc([N+](=O)[O-])cc1[N+](=O)[O-]` (stereo not given), the composite z-score in [1] turned out to be 1.45; in experiment [3] it was 0.0979; in [4], 1.43; in [5], 1.08; in experiment [6] it was 0.14; in [7], 0.254. For the same compound, the composite z-score in experiment [8] was -0.235; in experiment [9], 1.24; in [10] it was 1.36; in [11], 0.953; in [13] it was 0.338; in experiment [14], -0.108. The composite z-score is 0.671 in [15]; 2.47 in [16]; 0.288 in experiment [17]; 1.29 in [18]; -0.723 in experiment [19]; 1.16 in experiment [20]. Also, the z-score in experiment [2] is 0.265. Moreover, the composite Z-score in experiment [12] is 0.451 (inactive).
On to `CCCCC(=C=CC[C@H](O)c1cccc(OCCO)c1)C[C@H](O)COCc1ccccc1`, for which the composite z-score was 0.49 in experiment [1]; -0.466 in experiment [3]; -0.59 in experiment [4]; -0.897 in experiment [5]; -0.148 in experiment [6]; -0.154 in experiment [7]. The composite z-score in experiment [8] is -0.397; in experiment [9], -0.432; in [10] it was -0.283; in experiment [11], 0.92; in experiment [13] it was -0.179; in [14], -0.107. Further, the composite z-score in experiment [15] was 0.697; in [16], 0.972; in experiment [17], -0.501; in [18], 0.435; in experiment [19], -0.592; in experiment [20] it was 0.0194. Further, the z-score in [2] is -1.88. The composite Z-score in experiment [12] is 0.11 (inactive).
Consider `CN(C)CCCNC(=O)[C@@]1(Cc2ccccc2I)c2ccccc2C(=O)N(Cc2ccccc2Cl)[C@H]1c1ccc(CO)cc1`, for which the composite z-score in experiment [1] is -0.93; in experiment [3], -1.3; in experiment [4] it was 1.48; in experiment [5], 0.775; in [6] it was 0.157; in experiment [7], -0.12. In addition, the composite z-score is -0.784 in [8]; 0.461 in experiment [9]; 1.27 in experiment [10]; 0.827 in experiment [11]; 0.175 in [13]; 0.2 in experiment [14]. Moreover, the composite z-score in [15] is 0.522; in [16], 1.44; in experiment [17], 0.507; in experiment [18], -0.035; in experiment [19], -1.09; in [20] it was 1.09. The same compound showed a z-score in experiment [2] of -3.47. The composite Z-score in experiment [12] is -0.175 (inactive).
